# High-throughput results: PubChem, National Center for Advancing Translational Sciences (NCATS)
# The list is not random: actives were taken first. Their share in the collection is about 18%.
# PLK1 PBD inh – inhibitors of human PLK1 polo-box domain binding; P53350; Plk1 PBD binding of FITC phosphopeptide, fluorescence polarization; Potency, µM, inactives show max response, negative = inhibition, actives largely listed as inhibitors; hit rate 2.8% among 360,000; AID 720504; also: series mostly up to about 57 µM; nearly all actives have a fitted effect of over 65% in size
# TDP1 inh – TDP1 (human) enzyme inhibition. Q9NUW8. recombinant TDP1, AlphaScreen DNA substrate cleavage. Potency, µM (titrated, usually from 130 µM), inactives show top-dose activity change, negative = inhibition, hits mostly inhibitors. hit rate 0.28% among 350,000. AID 485290; also: nearly all actives have a fitted effect of over 40% in size
#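 Steps: enzyme plus compound, 15 min RT; add biotin/phosphotyrosine-FITC oligonucleotide (15 nM final), react 5 min; add donor/acceptor beads (10 ug/ml final), 10 min; read AlphaScreen. Tdp1 at 1 nM final.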
# DT40 TDP1 no CPT – qHTS for Inhibitors of human tyrosyl-DNA phosphodiesterase 1 (TDP1): qHTS in cells in absence of CPT; Potency, µM (doses to about 46.2 µM), for the others: top-dose activity change, negative = growth inhibition, actives largely listed as inhibitors; hit rate 15% among 420,000; DT40 Tdp1-/- hTDP1 cells, no CPT, ATP luminescence, 48 h; also: nearly all actives have a fitted effect of over 55% in size
#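 Cells were dispensed at 400 per well, compounds added by pin tool, plates incubated ≥48 hr at 37 °C, then CellTiter-Glo added for 30 min at room temperature before luminescence reading. Line: DT40 Tdp1-/- complemented with hTDP1; camptothecin omitted.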
# DT40 TDP1 CPT – growth inhibition of DT40 Tdp1-/-;hTDP1 cells with camptothecin (screen for TDP1 inhibitors) | chicken DT40 Tdp1-/-;hTDP1 cells + 20 nM CPT, ATP luminescence, 48 h | Potency, µM (top dose mostly 46.2 µM), inactives show top-dose activity change, negative = growth inhibition, actives largely listed as inhibitors | hit rate 12% among 420,000 | AID 686979; also: nearly all actives have a fitted effect of over 55% in size
#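 Chicken DT40 Tdp1-/- cells stably complemented with human TDP1 were seeded at 400 cells/well in medium containing 20 nM camptothecin, exposed to pin-transferred compounds, and grown at 37 °C for at least 48 hr. Viability was read as ATP luminescence.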
# VDR inh – vitamin D3 receptor (human) inhibition; Potency, µM, inactives show max response, negative = inhibition, hits mostly inhibitors; AID 504847; VDR-SRC2-3 peptide fluorescence polarization, 2 h; P11473; hit rate 0.93% among 400,000
# Target sequence (P11473 whole entry, looked up): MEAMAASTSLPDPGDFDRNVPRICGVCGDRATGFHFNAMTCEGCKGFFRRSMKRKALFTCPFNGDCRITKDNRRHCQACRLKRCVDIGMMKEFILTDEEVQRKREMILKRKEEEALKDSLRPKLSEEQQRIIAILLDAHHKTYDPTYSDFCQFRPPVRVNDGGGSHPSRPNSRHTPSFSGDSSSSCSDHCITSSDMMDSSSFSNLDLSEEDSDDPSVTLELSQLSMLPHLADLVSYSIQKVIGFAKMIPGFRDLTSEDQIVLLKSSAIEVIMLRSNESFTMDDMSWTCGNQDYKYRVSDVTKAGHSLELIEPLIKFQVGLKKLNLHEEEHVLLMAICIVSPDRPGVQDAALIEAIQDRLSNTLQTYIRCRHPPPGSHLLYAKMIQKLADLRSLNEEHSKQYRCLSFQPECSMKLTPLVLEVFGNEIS
#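 Measured by FP: displacement of SRC2-3 coactivator peptide from VDR by library compounds, following a two-hour ambient incubation.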
# GCN5L2 inh – GCN5L2 (KAT2A) acetyltransferase inhibition | AID 504327 | GCN5L2 HAT assay, ThioGlo1 CoA-SH fluorescence | Potency, µM (series often up to 58.9 µM), without a hit: at the top dose activity change, negative = inhibition, hits mostly inhibitors | hit rate 0.21% among 390,000 | Q92830
#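 qHTS, 1536-well. 20nM enzyme, pH 7.5 HEPES/EDTA/Tween-20 buffer; 15 min compound preinc., RT. Start: 75uM H3(1-25), 70uM AcCoA, 50uM ThioGlo1. Read Ex340/Em540 at t=0 (autofluorescence flag) and t=20 min.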
# * marks the source's active call; other numbers are inactive results; ? = inconclusive; / = no result given. Calls follow the shape of the dose curve; as a rule, active = well fitted curve in the direction sought with a large enough effect; inconclusive = small, poorly fitted or top-dose-only effect, or another doubt; inactive = no such curve, though single readings can be large; an effect the other way counts as inactive or inconclusive. % is scaled to controls: 0 for no effect and ±100 for the full control effect; potency is read from the fitted curve at half-maximal effect.
SMILES,PLK1 PBD inh,TDP1 inh,DT40 TDP1 no CPT,DT40 TDP1 CPT,VDR inh,GCN5L2 inh
CC1(c2ccccc2Cl)NC(=O)N(CC(=O)NCc2ccc3c(c2)OCO3)C1=O (stereo unspecified),-4.6%,3.1%,-21.6%,3.7%,-7.7%,-6.3%
Cc1cccc(SC2CCN(C(=O)C3CCC(=O)N(C4CC4)C3)CC2)c1 (stereo unspecified),-21.7%,6.7%,?,-28.9%,19.8%,-8.4%
COc1ccc(CN(C)C(=O)/C=C/c2ccc(S(=O)(=O)N3CCOCC3)cc2)cc1F,0.4%,0.6%,20.6µM*,16.4µM*,2.8%,-3.1%
COc1cc(OC)nc(Nc2nc(C(N)c3ccccc3)cs2)n1 (stereo unspecified),2.6%,/,?,?,/,/
Cc1noc(C)c1S(=O)(=O)Nc1ccc2c(c1)CC(=O)N([C@H](C)CO)C[C@H](C)[C@@H](CN(C)CC1CC1)O2,-4.1%,0.3%,-11.4%,-7.9%,3.1%,-9.2%
COc1cc(/C=N/Nc2nc(C)cc(C)n2)ccc1O,2.3%,/,0.6%,-0.1%,/,/
O=C1OC(O)c2cccc3cccc1c23 (stereo unspecified),11.0%,/,1.2%,10.0%,/,/
COc1ccc(/C=C/C(=O)NC2CCN(Cc3ccccc3)CC2)cc1OC,-4.7%,5.9%,-5.2%,-7.6%,-5.1%,-1.9%
CCc1csc(CCNC(=O)C2CCC(=O)N(CCc3cccc(F)c3)C2)n1 (stereo unspecified),-6.1%,5.5%,-8.5%,-29.3%,-8.3%,2.9%
COCCn1c(N)c(N(Cc2ccccc2)C(=O)c2ccc(-c3ccc(Cl)cc3)o2)c(=O)[nH]c1=O,-14.6%,/,?,?,-3.5%,-2.9%
CC(C)N1CCC1(C)C(=O)Nc1cc(-c2ccccc2)nn1C (stereo unspecified),-2.1%,/,-7.2%,-16.4%,/,/
S=C(Nc1cccc(Cl)c1)Nc1ccccc1Oc1ccccc1,-7.3%,4.8%,20.6µM*,?,1.6%,-10.8%
O=C(COc1ccc([N+](=O)[O-])cc1)N1CCN(c2nnc(-c3ccccc3)c3ccccc23)CC1,-11.0%,/,8.2µM*,20.6µM*,3.8%,6.1%
COC(=O)c1ccc(C23CC4(C2)[C@H](CN(Cc2ccc(-c5ccccc5)cc2)[C@@H]4c2ccccc2)C3c2ccc(C(F)(F)F)cc2)cc1 (stereo partly specified),-7.0%,2.4%,?,?,-14.9%,22.5%
CC1=C(C(=O)Nc2ccccc2C(F)(F)F)C(c2ccc(C)s2)NC(=S)N1 (stereo unspecified),-11.4%,2.6%,?,4.0%,-9.1%,-3.1%
Cc1ccn2c(Nc3c(C)cccc3C)c(-c3ccsc3)nc2c1,/,10.0%,23.1µM*,20.6µM*,-6.2%,-10.7%
C[C@H]1CN([C@@H](C)CO)C(=O)CCCn2nncc2CO[C@H]1CN(C)S(=O)(=O)c1ccc(Oc2ccccc2)nc1,-4.3%,/,8.2µM*,10.3µM*,/,/
COc1cccc2sc(=NC(=O)CS(=O)(=O)c3ccc(F)cc3)n(C)c12,0.9%,/,11.6µM*,?,-1.3%,-2.9%
Cc1ccc(SCC(=O)NNC(=O)CCS(=O)(=O)c2ccccc2)cc1,1.7%,0.7%,5.2%,1.1%,-5.1%,0.3%
COCOCCn1cc(CN2CCS(=O)(=O)N(Cc3ccc(-c4ccccc4)cc3)C(C(C)C)C2=O)nn1 (stereo unspecified),-1.5%,/,23.1µM*,?,/,/
Cc1ccc(N=Cc2c(O)n(-c3ccc4c(c3)OCO4)c(=O)c3ccccc23)cc1,1.6%,0.0%,?,?,-7.4%,1.4%
CCC1=NN2C(=N)/C(=C\c3cccn3-c3c(C)cccc3C)C(=O)N=C2S1,?,5.0%,3.66µM*,?,12.3%,-13.3%
COc1ccc(NS(=O)(=O)c2ccc(C)cc2)c([N+](=O)[O-])c1,26.7µM*,7.5%,3.8%,-25.7%,?,2.3%
